PubChem BioAssay AID652257 (The Scripps Research Institute Molecular Screening Center, 2013)
About 4,800 (1.3%) of roughly 370,000 compounds were called active. Shown is part of a subset that was picked to be rich in actives. A number with no mark means an inactive call.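 How the source made its calls: active means inhibition above about 21% made by adding two undisclosed values (limit read from the data); inactive means the rest.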

The compounds below were run against Protein arginine N-methyltransferase 1 (Homo sapiens) (UniProt Q99873) (assay: PRMT1 methyltransferase inhibitors, primary screen, biochemical, fluorescence polarization (AID 652257)). Conditions: recombinant PRMT1, activity-based probe fluorescence polarization; at 2.79 µM; active compounds read high.
Sequence of Protein arginine N-methyltransferase 1 (Homo sapiens) (Q99873 whole entry, looked up): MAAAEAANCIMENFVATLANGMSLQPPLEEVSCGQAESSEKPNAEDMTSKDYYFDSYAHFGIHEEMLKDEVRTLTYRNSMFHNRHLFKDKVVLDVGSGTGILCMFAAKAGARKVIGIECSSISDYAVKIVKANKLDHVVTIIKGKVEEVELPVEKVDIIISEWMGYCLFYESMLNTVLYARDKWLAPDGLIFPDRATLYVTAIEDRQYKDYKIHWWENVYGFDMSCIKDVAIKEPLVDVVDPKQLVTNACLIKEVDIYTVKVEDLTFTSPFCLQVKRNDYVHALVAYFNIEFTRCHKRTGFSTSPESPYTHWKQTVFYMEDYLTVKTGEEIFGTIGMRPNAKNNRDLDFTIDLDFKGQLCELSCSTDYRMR

Row | Compound | inhibition
1 | COP(=O)(OC)C(NC(=O)c1ccc(C)cc1)C(Cl)(Cl)Cl (stereo not given) | 1.17%
2 | CCCOC(=O)C1C2c3ccccc3C(c3ccccc32)C1C(=O)O (stereo not given) | -2.66%
3 | Cc1ccc(-n2c(C)cc(/C=C3\C(=O)NC(=O)N(C)C3=O)c2C)cc1C | 2.43%
4 | COc1ccc2c(c1)NP(=S)(c1ccccc1)N2 (stereo not given) | 14.7%
5 | c1ccc(N2Cc3ccccc3-n3nncc3C2)nc1 | -1.49%
6 | C=CCN1C(=O)NC(=O)/C(=C/c2ccc(OCC(=O)Nc3ccc(C)cc3)cc2)C1=O | 2.43%
7 | CC(C(=O)Nc1ccc(Cl)cc1Cl)N1CC=C(c2ccccc2)CC1 (stereo not given) | -2.84%
8 | O=C1NC(=O)N(c2ccccc2)C(=O)/C1=C/c1ccc([N+](=O)[O-])s1 | 30.1% (active)
9 | COP(=O)(NS(=O)(=O)c1ccccc1)OC | -6.51%
10 | Oc1cc2c(cc1CN1CCN(c3ccccc3)CC1)OCO2 | 24.3% (active)
11 | CS(=O)(=O)N1CCC2CCNC2C1 (stereo not given) | -2.72%
12 | CC(=NCC1CCCO1)c1c(O)n(-c2ccccc2)c(=O)[nH]c1=O (stereo not given) | -2.12%
13 | ClC(Cl)(Cl)c1ccccc1 | -1.08%
14 | CO[C@H]([C@H](C)/C=C/N(C)C=O)[C@@H](C)C(=O)CC[C@H](C)[C@H](O)[C@H](C)[C@H]1OC(=O)/C=C/C(C)=C/[C@H](O)[C@H](OC)C[C@@H]2C=CC[C@@H](C[C@H](OC)[C@@]3(CO3)[C@@H](OC)C[C@@H](OC)[C@@H]1C)O2 | 1.29%
15 | CC(C)c1ccc(O)c(CN2CCN(c3ccccc3)CC2)c1 | -1.49%
16 | CC(=O)C1(O)CCC2C3CCC4=C(Cl)C(=O)CCC4(C)C3CCC21C (stereo not given) | -3.26%
17 | Brc1ccc2c(c1)CNCc1cnnn1-2 | -6.53%
18 | CCOc1ccc(-c2cc(C)[n+](CCN(CC)CC)c(-c3ccc(OCC)cc3)c2)cc1 | 4.49%
19 | Clc1ccc([C@@H]2CC3CCC2N3)cn1 (stereo not given in full) | -1.63%
20 | O=C1N=c2ccccc2=C/C1=C\c1c(O)[nH]c(=S)[nH]c1=O | 51.8% (active)
21 | COP(=O)(Sc1ccccc1)C(Cc1ccccc1)NC(=O)OCc1ccccc1 (stereo not given) | 15.9%
22 | CC(=O)c1c(O)n(C2CCCCCC2)c(=O)[nH]c1=O | 23.2% (active)
23 | COC(=O)C1=C(c2cc3ccccc3s2)C[C@@H]2CC[C@H]1N2C(=O)NCc1cccc2ccccc12 | -3.89%
24 | O=C1NC(=O)N(Cc2ccco2)C(=O)/C1=C\c1ccc(-c2ccc(F)cc2)o1 | 25% (active)
25 | CC1C2Cn3c(nc4ccccc43)C1N(C)O2 (stereo not given) | 1%
26 | CCC(C)NC1(c2ccccc2)CCCCC1 (stereo not given) | -3.67%
27 | CC1CNCCN1c1ccc(Cl)cc1 (stereo not given) | -2.9%
28 | O=C(COC(=O)Cc1ccccc1)Nc1ccc(F)cc1 | -1.27%

Row | Compound | inhibition
29 | COc1ccccc1NC(=O)N1C[C@@H]2C[C@@H](C1)c1cccc(=O)n1C2 | 1.82%
30 | CN1CCC(N(C)Cc2cccnc2)CC1 | 11.7%
31 | CCN(CC)C(=O)[C@@H]1C=C2c3cccc4[nH]c(Br)c(c34)C[C@H]2N(C)C1 | 9.48%
32 | CCOC(=O)C1(Cc2ccc(Cl)cc2)CCN(C(C)CCn2cccn2)CC1 (stereo not given) | -1.84%
33 | CC(C)CN1CCN(Cc2ccccc2C(F)(F)F)CC1CCO (stereo not given) | 0.64%
34 | COc1ccc(N2C(=O)/C(=C/c3ccco3)C(=O)NC2=S)cc1 | 41.9% (active)
35 | CCCCC(=O)N/N=C/c1c(O)n(CCC2=CCCCC2)c(=O)[nH]c1=O | 4.46%
36 | Cc1cc(/C=C2/C(=O)NC(=O)N(Cc3ccco3)C2=O)c(C)n1-c1ccc(C(=O)O)cc1 | 42% (active)
37 | CCOc1cccc(=NC2CCCCC2)c2c(C)[nH]c(C)c12 | 24.5% (active)
38 | Cc1ccc2c(c1)=C/C(=C\c1c(O)[nH]c(=O)[nH]c1=O)C(=O)N=2 | 7.2%
39 | Fc1ccc(N2CCN(Cc3ccc4c(c3)OCO4)CC2)cc1 | -0.82%
40 | Cc1ccccc1CCC[C@@H](CC1CCCCC1)CN(C)C(=O)Oc1ccccc1 | 0.94%
41 | Cc1cc(C=C2C(=O)NC(=O)NC2=O)c(C)n1-c1ccncc1 | 3.52%
42 | COc1ccc(CCn2c(O)c(C=NC3CC3)c(=O)[nH]c2=O)cc1OC | 0.57%
43 | Cc1cc(N2C(=O)C3CCCN3C2c2ccc(Cl)c(Cl)c2)no1 (stereo not given) | 1.57%
44 | O=C(N/N=C/c1c(O)n(C2CC2)c(=S)[nH]c1=O)c1ccccc1 | 3.82%
45 | COc1cc(OC)cc(C(=O)NCCN2CCC3(CC2)C(=O)NCN3c2ccccc2)c1 | 1.49%
46 | O=C(O)COc1ccccc1/C=C1\C(=O)NC(=O)N(CCC2=CCCCC2)C1=O | 21.6% (active)
47 | Cc1cc(N2CCNC[C@@H]2C)ccc1N1CC[C@H](O)C1 | 49.5% (active)
48 | CCC(=NCCc1ccccc1)c1c(O)n(C2CCCCC2)c(=O)[nH]c1=O | -0.77%
49 | O=S(=O)(c1ccccc1)N1CCC2CCNC2C1 (stereo not given) | -4.47%
50 | COc1cc2nc(N3CCN(C(=O)[C@@H]4CCCO4)CC3)nc(N)c2cc1OC | -2.88%
51 | COc1ccccc1N=Nc1c(O)[nH]c(=S)[nH]c1=O | -3.43%
52 | COc1ccc2c(c1)[C@@]13CCCCC1[C@@H](C2)NCC3 (stereo not given in full) | 0.98%
53 | CCOC(=O)CC(SP1(=S)OCC2(CCCCO2)C(C2CCCCO2)O1)C(=O)OCC (stereo not given) | 55.3% (active)
54 | CCOC(=O)c1c(-c2ccccc2)oc2ccc(OC(=O)N(C)C)cc12 | 2.78%
55 | Cc1c(Oc2cc(NN3CCCCC3)c([N+](=O)[O-])cc2[N+](=O)[O-])cccc1[N+](=O)[O-] | 0.33%
